Assay results as given in the supplement of paper PMC7866885, “A novel bicyclic 2,4-diaminopyrimidine inhibitor of Streptococcus suis dihydrofolate reductase” (PeerJ, 2021).
± gives the standard deviation.

system: Streptococcus suis P1/7; assay: percent growth relative to DMSO control; higher = less growth inhibition; conditions: 10 µM; incubation time 18 h
Procedure: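 CLSI broth microdilution: 5x10^4 CFU of Streptococcus suis (strain P1/7 or HE06) incubated with 10 µM Pathogen Box compound in cation-adjusted Mueller Hinton broth, 37 °C, 5% CO2, 18 h. Growth read as OD600 and expressed as percent of the DMSO-treated control (100%); mean ± SD of three independent experiments.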

Q: `CCOc1ccc(OCC(=O)Nc2cc(C)cc(C)c2)cc1` was tested. Which percent growth did it give?
A: 94.3 ± 16%

Q: Which percent growth does the source give for `CCN(CC)CCCN1CCN(C(=O)c2cccc(-c3noc(C(F)(F)F)n3)c2)CC1` here?
A: 138 ± 110%

Q: With `COc1cccc(-c2cc3c(Nc4cccnc4)nccc3[nH]2)c1` as the compound, how does the percent growth read?
A: 83.9 ± 23%

Q: How did the percent growth turn out when `CNC(=O)c1cc(S(=O)(=O)N2CCN(c3ccccn3)CC2)cs1` was run?
A: 129 ± 58%

Q: How did the percent growth turn out when `NCC(c1cccs1)S(=O)(=O)c1ccccc1` (stereo not drawn) was run?
A: 90.2 ± 41%

Q: Which percent growth does the source give for `O=C(Nc1ccc(F)c(-c2nc3cc(-c4ccccc4)cnc3[nH]2)c1)N1CCCC1` here?
A: 83.7 ± 5.5%

Q: For `COc1ccc(OC(C)C(=O)Nc2ccc(Cl)cc2C)cc1` (stereo not drawn), which percent growth is on record?
A: 82.7 ± 6.3%

Q: For `COc1ccc(OC)c(NCc2ccc3nc(N)nc(N)c3c2Cl)c1`, which percent growth is on record?
A: 2.34 ± 1.3%

Q: With `O=C1COCc2ccc(Br)cc2N1Cc1ccc(C(F)(F)F)cc1` as the compound, how does the percent growth read?
A: 75.4 ± 7.3%

Q: How did the percent growth turn out when `Nc1ccc(C(=O)Nc2ccc(-c3nc4ccccc4o3)cc2)cc1` was run?
A: 92.6 ± 17%

Q: `COc1cccn2c(C(=O)N3CCCCC3)c(C(F)(F)F)nc12` was tested. Which percent growth did it give?
A: 87 ± 21%

Q: Which percent growth does the source give for `CC(C)(C)c1cnc(NC(=O)c2ccccc2O)s1` here?
A: 1.61 ± 1.4%

Q: How did the percent growth turn out when `CO[C@H]1/C=C/O[C@@]2(C)Oc3c(C)c(O)c4c(O)c(/c(=C/NN5CCN(C)CC5)c(O)c4c3C2=O)=N\C(=O)/C(C)=C\C=C/[C@H](C)[C@H](O)[C@@H](C)[C@@H](O)[C@@H](C)[C@H](OC(C)=O)[C@@H]1C` was run?
A: 1.07 ± 0.94%

Q: For `O=C(NCCc1ccccc1)c1cc(-c2cccnc2)cnc1NCC1CC1`, which percent growth is on record?
A: 59.7 ± 23%

Q: With `Cc1nn2c(=O)c3c([nH]c2c1-c1ccc(Cl)cc1)CCCC3` as the compound, how does the percent growth read?
A: 12.7 ± 22%

Q: `NC(=O)c1cc(Br)ccc1OCCOc1ccccc1` was tested. Which percent growth did it give?
A: 73.4 ± 29%

Q: For `O=C(COc1cccc(F)c1)Nc1nc(-c2ccccn2)cs1`, which percent growth is on record?
A: 3.07 ± 5.3%

Q: `COC(=O)c1c(NC(=O)c2cc3ccccc3oc2=O)sc2c1CCN(Cc1ccccc1)C2` was tested. Which percent growth did it give?
A: 149 ± 81%

Q: How did the percent growth turn out when `c1ccc(Oc2ccc(-c3cc(C4CCOCC4)[nH]n3)cc2)cc1` was run?
A: 49.6 ± 19%

Q: `COc1ccc(C2=NN(C3CCCCCC3)C(=O)C2(C)C)cc1OCCCCOc1ccc(-c2nn[nH]n2)cc1` was tested. Which percent growth did it give?
A: 16.3 ± 27%

Q: For `CCc1nc2ccc(C(=O)NCc3ccc4c(c3)OCO4)cn2c1N(C)Cc1cccs1`, which percent growth is on record?
A: 72.9 ± 11%

Q: `CC(C(=O)Nc1ccc2oc(-c3ccncc3)nc2c1)c1ccccc1` (stereo not drawn) was tested. Which percent growth did it give?
A: 95.8 ± 45%

Q: Which percent growth does the source give for `Nc1ncc(-c2ccc(C(F)(F)F)nc2)cc1-c1ccc(C(F)(F)F)nc1` here?
A: 101 ± 35%

Q: Which percent growth does the source give for `Nc1ncnc2[nH]nc(Cc3cccc4ccccc34)c12` here?
A: 66.1 ± 20%

Q: How did the percent growth turn out when `O=S(=O)(c1ccc(Cl)cc1)N1CCN(C(=S)NCc2ccco2)CC1` was run?
A: 92.6 ± 17%

Q: `CCc1ccc(S(=O)(=O)Nc2cc(CN3CCN(CCC(C)C)CC3)ccc2C)cc1` was tested. Which percent growth did it give?
A: 73.2 ± 8.1%

Q: How did the percent growth turn out when `O=C(NCCc1ccn(-c2ccccc2)n1)C1CCCCC1` was run?
A: 95 ± 23%

Q: Which percent growth does the source give for `Cc1cc(C(=O)Nc2cnn(Cc3ccc(Cl)cc3Cl)c2)no1` here?
A: 97.5 ± 11%

Q: `O=C1Nc2ccc(Br)cc2C12NCCc1c2[nH]c2ccccc12` (stereo not drawn) was tested. Which percent growth did it give?
A: 112 ± 38%

Q: `NS(=O)(=O)c1cncc(-c2ccc3nccc(-c4cn[nH]c4)c3n2)c1` was tested. Which percent growth did it give?
A: 77.6 ± 23%

Q: For `CCc1ccc(C(NCc2nc(N)nc(N(C)C)n2)C(C)C)cc1` (stereo not drawn), which percent growth is on record?
A: 4.17 ± 0.94%

Q: How did the percent growth turn out when `Nc1nc2ccc(-c3cncc(Oc4ccc(F)cc4)c3)cc2[nH]1` was run?
A: 111 ± 67%

Q: `CCc1ccc([C@@H]2C[C@H](C(F)(F)F)n3ncc(C(=O)NCc4ccc(OC)cc4)c3N2)cc1` was tested. Which percent growth did it give?
A: 75.4 ± 5.3%

Q: How did the percent growth turn out when `CCOC(=O)NC(=O)c1ccsc1NC(=O)c1nc2ccccc2s1` was run?
A: 5.08 ± 8.2%

Q: With `FC(F)(F)c1cc(NCCc2ccccc2)nc(-c2ccccn2)n1` as the compound, how does the percent growth read?
A: 9.89 ± 17%

Q: Which percent growth does the source give for `CC[P](CC)(CC)=[Au][S][C@H]1O[C@@H](COC(C)=O)[C@H](OC(C)=O)[C@@H](OC(C)=O)[C@@H]1OC(C)=O` here?
A: 1.51 ± 1.8%

Q: How did the percent growth turn out when `Nc1cccnc1Nc1ccc(Cl)cc1` was run?
A: 101 ± 40%

Q: How did the percent growth turn out when `O=C(Nc1nnc(-c2ccc(Cl)s2)o1)c1ccc(Cl)s1` was run?
A: 3.26 ± 4.9%
